# Test results as given in PubChem BioAssay (Tox21).
# Inconclusive results are not listed. A call without a number means that no potency is given here. Values without a mark were called inactive. Activity calls are given as the source filed them. Unless noted, calls come from the whole dose curve; as a rule, active = well fitted curve in the direction sought with a large enough effect in the repeat runs; inconclusive = weak or mixed curves; inactive = no such curve, though single readings can be large; an effect the other way counts as inactive or inconclusive.
# Experiments:
# [1] = qHTS assay to identify aromatase inhibitors - cell viability counter screen (AID 743084);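 note: cells stimulated with testosterone during compound exposure; nearly all actives have a fitted effect of over 55% in size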
# [2] = molecular target: Aryl hydrocarbon receptor (Homo sapiens) (UniProt P35869); experiment: qHTS assay to identify small molecule that activate the aryl hydrocarbon receptor (AhR) signaling pathway (AID 743085); note: nearly all actives have a fitted effect of over 15% in size; note: potency is the fitted concentration of half-maximal effect;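 for activation: HG2L7.5c1 human HepG2 liver cells with stably integrated DRE-driven firefly reporter; series mostly up to about 70 µM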
# Aryl hydrocarbon receptor (Homo sapiens), sequence (P35869 whole entry, looked up): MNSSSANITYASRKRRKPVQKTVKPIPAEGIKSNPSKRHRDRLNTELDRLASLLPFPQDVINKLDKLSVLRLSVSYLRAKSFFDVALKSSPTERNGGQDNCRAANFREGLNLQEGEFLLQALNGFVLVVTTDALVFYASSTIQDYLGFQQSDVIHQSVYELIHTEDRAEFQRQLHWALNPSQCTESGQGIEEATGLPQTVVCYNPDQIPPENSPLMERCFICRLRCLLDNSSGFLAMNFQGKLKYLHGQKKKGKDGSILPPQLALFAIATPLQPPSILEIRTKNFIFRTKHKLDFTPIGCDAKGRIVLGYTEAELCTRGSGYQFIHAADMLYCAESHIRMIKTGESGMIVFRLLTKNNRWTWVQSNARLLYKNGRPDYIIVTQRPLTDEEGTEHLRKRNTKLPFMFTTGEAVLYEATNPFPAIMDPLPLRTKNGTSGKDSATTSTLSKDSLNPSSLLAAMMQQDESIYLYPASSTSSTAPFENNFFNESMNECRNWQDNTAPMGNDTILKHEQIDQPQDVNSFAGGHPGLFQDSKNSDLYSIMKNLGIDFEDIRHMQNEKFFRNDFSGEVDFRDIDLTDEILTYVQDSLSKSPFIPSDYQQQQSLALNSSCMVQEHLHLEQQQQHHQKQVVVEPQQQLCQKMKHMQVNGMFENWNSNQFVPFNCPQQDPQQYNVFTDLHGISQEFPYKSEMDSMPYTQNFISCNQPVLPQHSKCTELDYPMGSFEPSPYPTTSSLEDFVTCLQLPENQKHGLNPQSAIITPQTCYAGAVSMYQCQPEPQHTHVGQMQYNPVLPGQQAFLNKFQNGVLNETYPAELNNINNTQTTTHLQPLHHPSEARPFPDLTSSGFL
# How it was run: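 Measured in HG2L7.5c1 cells: CellTiter-Fluor signal (30 min incubation, 37C) for viability, then luciferase luminescence (30 min, room temperature). Compound contact time was 24 h at 37C, following a 5 h pre-incubation.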
# [3] = qHTS assay to identify small molecule that activate the aryl hydrocarbon receptor (AhR) signaling pathway - cell viability counter screen (AID 743086);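 note: HepG2 liver cells carrying the AhR DRE luciferase reporter; series mostly up to about 70 µM; nearly all actives have a fitted effect of over 45% in size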
# How it was run: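 HepG2-AhR-luc (HG2L7.5c1) cells, 4000/well, treated 24 h at 37 C with compound; viability measured as CellTiter-Fluor fluorescence after 30 min in the same wells as the luciferase read.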
# [4] = molecular target: Peroxisome proliferator-activated receptor gamma (Homo sapiens) (UniProt P37231); experiment: qHTS assay to identify small molecule agonists of the peroxisome proliferator-activated receptor gamma (PPARg) signaling pathway (AID 743094; active = well fitted activation curve with a large enough effect in the signal ratio in the repeat runs, not every such curve was filed as active; the % refers to the signal ratio)
# Peroxisome proliferator-activated receptor gamma (Homo sapiens), sequence (P37231 whole entry, looked up): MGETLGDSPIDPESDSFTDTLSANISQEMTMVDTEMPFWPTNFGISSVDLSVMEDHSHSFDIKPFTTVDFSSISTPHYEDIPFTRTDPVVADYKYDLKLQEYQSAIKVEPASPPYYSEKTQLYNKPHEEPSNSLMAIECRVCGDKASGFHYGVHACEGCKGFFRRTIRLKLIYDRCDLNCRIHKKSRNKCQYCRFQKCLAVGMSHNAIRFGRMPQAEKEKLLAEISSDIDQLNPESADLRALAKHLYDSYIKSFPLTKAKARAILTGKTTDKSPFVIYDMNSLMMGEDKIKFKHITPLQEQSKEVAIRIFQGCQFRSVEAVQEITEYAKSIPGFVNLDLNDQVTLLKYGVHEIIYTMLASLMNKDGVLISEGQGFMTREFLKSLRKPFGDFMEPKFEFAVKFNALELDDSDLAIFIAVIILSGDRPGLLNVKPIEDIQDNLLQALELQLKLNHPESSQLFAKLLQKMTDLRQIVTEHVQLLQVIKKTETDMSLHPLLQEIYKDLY
# How it was run: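 Fluorescence-based beta-lactamase readout in HEK293H PPARg UAS-bla cells after 17 h compound exposure (37C) and 1 h B/G FRET substrate incubation at room temperature.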
# [5] = qHTS assay to identify small molecule antagonists of the peroxisome proliferator-activated receptor gamma (PPARg) signaling pathway - cell viability counter screen (AID 743194); note: nearly all actives have a fitted effect of over 55% in size
# How it was run: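 Cytotoxicity counter screen in PPARg-bla HEK293H cells, same wells as reporter assay. Compounds plus 50 nM rosiglitazone (final) for 17 h at 37 C, then viability read by CellTiter-Glo luminescence.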
# [6] = qHTS assay for small molecule agonists of the antioxidant response element (ARE) signaling pathway (AID 743202; active = well fitted activation curve with a large enough effect in the signal ratio in the repeat runs, not every such curve was filed as active; the % refers to the signal ratio)
# How it was run: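 HepG2 ARE-bla cells; 16 h treatment at 37 C; FRET-based beta-lactamase fluorescence read after 2 h substrate incubation at room temperature.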
# [7] = qHTS assay for small molecule agonists of the antioxidant response element (ARE) signaling pathway - cell viability counter screen (AID 743203; calls by dose curve; note: nearly all actives have a fitted effect of over 55% in size)
# How it was run: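 Parallel cytotoxicity read-out for the ARE-bla screen: HepG2 reporter cells, 16 hrs with compounds, then CellTiter-Glo luminescence.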
# [8] = qHTS assay for small molecule activators of the heat shock response signaling pathway - cell viability counter screen (AID 743209); note: nearly all actives have a fitted effect of over 50% in size
# How it was run: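 To flag cytotoxic compounds, HSE-bla HeLa cells plated at 1500 cells/well were dosed for 5 h at 37 C, followed by the reporter FRET read and then CellTiter-Glo, with luminescence recorded 30 min after reagent addition.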
# [9] = qHTS assay for small molecule activators of the heat shock response signaling pathway (AID 743210; active = well fitted activation curve with a large enough effect in the signal ratio in the repeat runs, with a control signal flat, not every such curve was filed as active; the % refers to the signal ratio;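 note: HeLa cells with beta-lactamase reporter driven by heat shock elements; series mostly up to about 63 µM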)
# How it was run: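 Following overnight attachment, HSE-bla HeLa cells received test compounds for 5 h at 37 C; beta-lactamase activity was then detected via FRET substrate fluorescence.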
# [10] = qHTS assay to identify small molecule agonists of the peroxisome proliferator-activated receptor delta (PPARd) signaling pathway - cell viability counter screen (AID 743211); note: nearly all actives have a fitted effect of over 55% in size
# How it was run: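 Following 5 h plating at 37 C and 5% CO2, PPARd UAS-bla HEK293H cells took up test compounds for 17 h. Viability was quantified by luminescence 30 min after CellTiter-Glo addition at room temperature.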
# [11] = molecular target: Peroxisome proliferator-activated receptor delta (Homo sapiens) (UniProt Q03181); experiment: qHTS assay to identify small molecule agonists of the peroxisome proliferator-activated receptor delta (PPARd) signaling pathway (AID 743212; calls by dose curve)
# Peroxisome proliferator-activated receptor delta (Homo sapiens), sequence (Q03181 whole entry, looked up): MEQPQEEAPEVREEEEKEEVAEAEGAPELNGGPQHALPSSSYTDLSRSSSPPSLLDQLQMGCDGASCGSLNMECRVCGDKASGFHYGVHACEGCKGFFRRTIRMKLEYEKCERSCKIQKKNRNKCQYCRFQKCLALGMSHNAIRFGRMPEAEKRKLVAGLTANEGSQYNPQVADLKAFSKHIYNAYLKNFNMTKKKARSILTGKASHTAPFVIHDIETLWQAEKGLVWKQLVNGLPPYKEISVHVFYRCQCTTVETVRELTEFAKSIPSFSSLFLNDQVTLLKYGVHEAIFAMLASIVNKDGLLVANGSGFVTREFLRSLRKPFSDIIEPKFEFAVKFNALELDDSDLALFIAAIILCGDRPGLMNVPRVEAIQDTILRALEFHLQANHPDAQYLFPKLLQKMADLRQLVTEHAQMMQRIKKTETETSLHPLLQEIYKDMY
# How it was run: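 Tox21 library screened in GeneBLAzer PPARd UAS-bla HEK293H cells. After compound treatment at 37 C, a FRET-based beta-lactamase substrate was applied for 2 h and fluorescence recorded.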
# [12] = qHTS assay to identify small molecule antagonists of the peroxisome proliferator-activated receptor delta (PPARd) signaling pathway - cell viability counter screen (AID 743213); note: nearly all actives have a fitted effect of over 50% in size
# How it was run: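 HEK293H PPARd UAS-bla cells, 5 h pre-incubation, compound + L165041 300 nM final, 17 h 37 C; B/G FRET substrate 2 h RT; then CellTiter-Glo 30 min RT, luminescence.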
# [13] = molecular target: Peroxisome proliferator-activated receptor delta (Homo sapiens) (UniProt Q03181); experiment: qHTS assay to identify small molecule antagonists of the peroxisome proliferator-activated receptor delta (PPARd) signaling pathway (AID 743215; active = well fitted inhibition curve with a large enough effect in the signal ratio in the repeat runs, not every such curve was filed as active; the % refers to the signal ratio;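 note: cells stimulated with agonist L165041 at 300 nM final during compound exposure; series mostly up to about 62 µM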)
# How it was run: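 Screen format: qHTS, antagonist mode. HEK293H PPARd-bla cells received compound and 300 nM L165041 (final), 17 h, 37 C. Beta-lactamase detected via FRET substrate fluorescence, 2 h, room temperature.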
# [14] = qHTS assay to identify small molecule agonists of the farnesoid-X-receptor (FXR) signaling pathway - cell viability counter screen (AID 743218); note: nearly all actives have a fitted effect of over 45% in size
# How it was run: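 Same-well cytotoxicity check on FXR-UAS-bla HEK 293T cells: 5 h attachment, 16 h compound at 37 C, CellTiter-Glo luminescence read at room temperature after 30 min.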
# [15] = qHTS assay to identify small molecule antagonists of the farnesoid-X-receptor (FXR) signaling pathway - cell viability counter screen (AID 743221; active = well fitted cell-killing curve with a large enough effect in the repeat runs, not every such curve was filed as active; note: nearly all actives have a fitted effect of over 50% in size)
# How it was run: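 Compound effects on cell number were measured as CellTiter-Glo luminescence in HEK 293T cells expressing FXR-UAS-bla, after 16 h at 37 C with 50 uM CDCA (final).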
# [16] = molecular target: Vitamin D3 receptor (Homo sapiens) (UniProt P11473); experiment: qHTS assay to identify small molecule agonists of the vitamin D receptor (VDR) signaling pathway (AID 743222; calls by dose curve)
# Vitamin D3 receptor (Homo sapiens), sequence (P11473 whole entry, looked up): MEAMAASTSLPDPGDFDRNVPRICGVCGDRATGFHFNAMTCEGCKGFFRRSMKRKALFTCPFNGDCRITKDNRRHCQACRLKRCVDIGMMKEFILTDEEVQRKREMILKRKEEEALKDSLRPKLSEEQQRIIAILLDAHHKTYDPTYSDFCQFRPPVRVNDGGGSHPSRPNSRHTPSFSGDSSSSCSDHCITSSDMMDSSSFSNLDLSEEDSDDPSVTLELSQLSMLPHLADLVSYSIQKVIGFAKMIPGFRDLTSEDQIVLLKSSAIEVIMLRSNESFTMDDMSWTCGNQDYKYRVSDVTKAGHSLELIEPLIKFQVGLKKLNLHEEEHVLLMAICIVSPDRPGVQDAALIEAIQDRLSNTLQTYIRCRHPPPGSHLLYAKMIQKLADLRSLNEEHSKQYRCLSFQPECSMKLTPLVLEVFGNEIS
# How it was run: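 Using LiveBLAzer B/G FRET detection, agonism was scored in VDR-bla cells exposed overnight (16 h, 37C) to DMSO-dissolved compounds; substrate incubation was 2 h at room temperature.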
# [17] = molecular target: Vitamin D3 receptor (Homo sapiens) (UniProt P11473); experiment: qHTS assay to identify small molecule antagonists of the vitamin D receptor (VDR) signaling pathway (AID 743223; active = well fitted inhibition curve with a large enough effect in the signal ratio in the repeat runs, not every such curve was filed as active; the % refers to the signal ratio)
# How it was run: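 Beta-lactamase activity in VDR-bla cells is measured by FRET substrate fluorescence (2 h, room temperature) after cells spend 16 h at 37C with test compound and 3 nM final 1alpha,25-dihydroxyvitamin D3.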
# [18] = molecular target: Peroxisome proliferator-activated receptor gamma (Homo sapiens) (UniProt P37231); experiment: qHTS assay to identify small molecule antagonists of the peroxisome proliferator-activated receptor gamma (PPARg) signaling pathway (AID 743191; calls by dose curve; note: series mostly up to about 63 µM; nearly all actives have a fitted effect of over 30% in size)
# How it was run: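 GeneBLAzer PPARg UAS-bla HEK293H cells, 5 h post-plating, exposed to compounds 17 h at 37C. LiveBLAzer B/G FRET substrate added for 1 h at room temperature; beta-lactamase reporter read by fluorescence intensity.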
# [19] = molecular target: Bile acid receptor (Homo sapiens) (UniProt Q96RI1); experiment: qHTS assay to identify small molecule antagonists of the farnesoid-X-receptor (FXR) signaling pathway (AID 743217; active = well fitted inhibition curve with a large enough effect in the signal ratio in the repeat runs, not every such curve was filed as active; the % refers to the signal ratio)
# Bile acid receptor (Homo sapiens), sequence (Q96RI1 whole entry, looked up): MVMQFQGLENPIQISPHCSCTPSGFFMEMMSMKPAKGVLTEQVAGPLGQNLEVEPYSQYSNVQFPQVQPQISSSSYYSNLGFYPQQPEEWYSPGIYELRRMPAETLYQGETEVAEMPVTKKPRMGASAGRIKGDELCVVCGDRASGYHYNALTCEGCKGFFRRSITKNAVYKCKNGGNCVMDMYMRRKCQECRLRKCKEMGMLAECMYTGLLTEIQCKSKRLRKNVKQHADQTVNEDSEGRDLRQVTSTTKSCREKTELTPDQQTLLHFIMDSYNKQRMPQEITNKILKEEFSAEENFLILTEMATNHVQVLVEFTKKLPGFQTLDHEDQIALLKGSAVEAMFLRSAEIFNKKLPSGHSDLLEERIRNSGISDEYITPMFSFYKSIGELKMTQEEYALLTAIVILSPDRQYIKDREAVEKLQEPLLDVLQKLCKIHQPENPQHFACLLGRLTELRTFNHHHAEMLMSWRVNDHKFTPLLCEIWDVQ
# How it was run: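 Quantitative HTS, beta-lactamase reporter format: FXR-UAS-bla HEK 293T cells co-treated 16 h at 37 °C with compounds and 50 uM final chenodeoxycholic acid, then read by B/G FRET fluorescence.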
# [20] = molecular target: Bile acid receptor (Homo sapiens) (UniProt Q96RI1); experiment: qHTS assay to identify small molecule agonists of the farnesoid-X-receptor (FXR) signaling pathway (AID 743220; active = well fitted activation curve with a large enough effect in the signal ratio in the repeat runs, not every such curve was filed as active; the % refers to the signal ratio)
# How it was run: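 FXR-UAS-bla HEK 293T cells carrying a UAS-driven beta-lactamase reporter were plated for 5 h at 37C/5% CO2, then exposed to DMSO-dissolved Tox21 10K compounds for 16 h at 37C. A LiveBLAzer B/G FRET substrate was loaded for 2 h at room temperature before fluorescence reading.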
Compound,Potency [1],Potency [2],Potency [3],Potency [4],Potency [5],Potency [6],Potency [7],Potency [8],outcome [9],Potency [10],outcome [11],Potency [12],outcome [13],Potency [14],Potency [15],outcome [16],Potency [17],Potency [18],outcome [19],outcome [20]
CCCCCCCCCC(=O)OCC,inactive,inactive,inactive,inactive,inactive,inactive,inactive,inactive,inactive,inactive,inactive,inactive,inactive,inactive,inactive,inactive,inactive,,,
Cc1ccccc1N=Nc1ccc(N=Nc2c(O)ccc3ccccc23)c(C)c1,inactive,13.3 µM (active),inactive,inactive,inactive,,inactive,inactive,inactive,inactive,inactive,,inactive,inactive,inactive,,,inactive,,
CN(C)CC[C@@H](c1ccc(Br)cc1)c1ccccn1,inactive,inactive,inactive,inactive,,,,,inactive,,inactive,inactive,inactive,inactive,,,,inactive,inactive,inactive
CCCCOCCOCCOCCOCCO,inactive,inactive,inactive,inactive,inactive,inactive,inactive,inactive,inactive,inactive,inactive,,inactive,,inactive,inactive,,,,
CC(O)C1CCCCC1 (configuration not stated),inactive,inactive,inactive,inactive,inactive,,inactive,inactive,inactive,inactive,inactive,,inactive,inactive,inactive,inactive,,inactive,,
CCCCCCCCCCCCCCCC(=O)OC/C=C(C)/C=C/C=C(C)/C=C/C1=C(C)CCCC1(C)C,inactive,inactive,inactive,inactive,inactive,,,inactive,,inactive,inactive,,inactive,,inactive,inactive,inactive,inactive,inactive,inactive
CC(C)NCC(O)c1cc(O)cc(O)c1 (configuration not stated),inactive,inactive,inactive,inactive,inactive,,inactive,inactive,inactive,inactive,,inactive,,inactive,inactive,inactive,inactive,inactive,,
O=S(=O)(O)c1ccc(O)c2ncccc12,inactive,inactive,inactive,inactive,inactive,,,inactive,,inactive,,inactive,,,inactive,inactive,,inactive,inactive,inactive
CCCCCCCC/C=C\CCCCCCCC(N)=O,inactive,inactive,inactive,inactive,inactive,inactive,inactive,inactive,inactive,inactive,inactive,inactive,inactive,,inactive,inactive,inactive,,,inactive
N#Cc1c(F)cccc1F,inactive,inactive,inactive,inactive,inactive,inactive,inactive,inactive,inactive,inactive,inactive,inactive,inactive,inactive,inactive,,,,inactive,inactive
CCOc1nc2cccc(C(=O)O)c2n1Cc1ccc(-c2ccccc2-c2nn[nH]n2)cc1,inactive,inactive,inactive,inactive,inactive,,,inactive,inactive,inactive,inactive,inactive,inactive,,inactive,,,inactive,,
CC(C)(C)c1ccc(S)cc1,inactive,inactive,inactive,inactive,inactive,,inactive,,,inactive,,inactive,inactive,inactive,inactive,inactive,inactive,inactive,,
CN1CCC[C@@H]1c1cccnc1,inactive,inactive,inactive,inactive,inactive,inactive,,inactive,,inactive,,inactive,,inactive,inactive,inactive,inactive,inactive,,
CCOC(=O)CC(C)C,inactive,inactive,inactive,inactive,,inactive,inactive,inactive,inactive,inactive,inactive,,,inactive,inactive,inactive,,inactive,,
COc1ccc(OC)c(OC)c1,inactive,inactive,inactive,inactive,inactive,,inactive,inactive,,,,,,inactive,inactive,inactive,inactive,inactive,inactive,inactive
CC(=O)SCc1ccco1,inactive,inactive,inactive,inactive,inactive,,inactive,inactive,,,inactive,inactive,inactive,inactive,inactive,inactive,inactive,inactive,,inactive
CC[C@H](C)[C@H](N)C(=O)O,inactive,inactive,inactive,inactive,inactive,inactive,,,inactive,inactive,,inactive,,inactive,inactive,inactive,inactive,inactive,,
C[Si](C)O[Si](C)(C)O[Si](C)(C)O[Si](C)C,inactive,inactive,inactive,inactive,,inactive,,inactive,,inactive,,inactive,,inactive,inactive,inactive,inactive,inactive,,
CN(C(=O)CCCOc1ccc2[nH]c(=O)ccc2c1)C1CCCCC1,inactive,inactive,inactive,inactive,inactive,inactive,inactive,inactive,inactive,inactive,,inactive,,inactive,inactive,inactive,,,inactive,inactive
